For 103 compounds, displacement results are on record in PubChem BioAssay AID1240 (Sanford-Burnham Center for Chemical Genomics, 2008).

Molecules are shown by their SMILES. The campaign covered roughly 50,000 compounds. About 800 (1.6%) showed an effect of 50% or more. The list comes from a sample in which strong results are over-represented; it also holds similar structures and randomly drawn compounds.

Bcl-2-like protein 10 (Homo sapiens), sequence (Q9HD36 whole entry, looked up): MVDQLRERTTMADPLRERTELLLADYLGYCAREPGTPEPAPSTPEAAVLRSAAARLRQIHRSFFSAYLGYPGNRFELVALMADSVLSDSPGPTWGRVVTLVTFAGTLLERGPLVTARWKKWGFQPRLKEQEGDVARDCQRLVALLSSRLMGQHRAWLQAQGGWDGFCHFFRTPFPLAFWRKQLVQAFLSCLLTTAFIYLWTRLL

This test addresses Bcl-2-like protein 10 (Homo sapiens) (UniProt Q9HD36). The test can be described thus: Phenotype converters, Bcl-B/TR3 peptide binding displacement, primary biochemical FP (AID 1240).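 Note: 0% = Bcl-B with tracer peptide and DMSO and 100% = tracer peptide lacking Bcl-B.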 Conditions: GST-Bcl-B / FITC-TR3 peptide fluorescence polarization; stronger effect = higher value; compound at 3.75 mg/L. In general terms: In fluorescence polarisation assays a small probe gives low polarisation when free and higher when bound to something large.
Consider `Cc1ccc(OCC(=O)NCc2ccco2)c(C)c1`, for which the displacement is -2.9%.

Consider `CCOc1ccccc1N1CCN(C(=O)C(Sc2ccccc2)c2ccccc2)CC1` (stereo not drawn), for which the displacement is -4.4%.

`Cc1ccc(-n2nc3ccc(NC(=O)c4ccco4)cc3n2)cc1`: the displacement came out at 49.3%.

Regarding `O=C(c1ccccc1)c1ccc(N=Cc2ccc([N+](=O)[O-])s2)cc1`, the displacement was 8.8%.

Take `NC(=O)c1ccc(NC(=O)C2CCCC2)cc1`: the displacement amounted to -4%.

With `CC(=O)Oc1ccc(/C=C2\C=C(c3ccc(C)cc3)OC2=O)cc1`, the displacement is 34.5%.

For `C=CCN1C(=O)/C(=C\c2ccc(-c3ccc([N+](=O)[O-])cc3)o2)C(=O)NC1=S`, the displacement was determined as 12.1%.

Turning to `COc1ccc(C(=O)Nc2ccc(S(=O)(=O)NC(C)=O)cc2)cc1`, the displacement was 13.1%.

Turning to `COC(=O)c1cc(C(=O)Nc2cc(C)ccn2)cc([N+](=O)[O-])c1`, the displacement was 3.9%.

In the case of `CCOC(=O)C1=C(O)/C(=C/c2cccnc2)SC1=Nc1ccc([N+](=O)[O-])cc1`, the displacement is 55.2%.

For `CCc1ccc(-n2c(C)cc(/C=C3/SC(=S)NC3=O)c2C)cc1`, the displacement turned out to be 63%.

For the compound `O=C1c2ccccc2-c2onc3ccc(Sc4ccccc4)c1c23`, the displacement is 17.9%.

With `O=C(Nc1ccc(NC(=O)c2cccc(Br)c2)cc1)c1ccccc1`, the displacement was 0%.

For `CCN1C(=O)/C(=C\c2ccc(O)c(OC)c2)SC1=S`, the displacement is -3.9%.

On to `Cc1nc2cc(-c3ccco3)[nH]n2c(=O)c1C`, for which the displacement stood at 17%.

For the compound `Cc1ccc(-c2nc3ccccc3o2)cc1NC(=O)c1ccco1`, the displacement was 3.1%.

Take `Cc1ccc2nc(-c3ccc(NC(=O)c4ccc(S(=O)(=O)N5CCCC5)cc4)cc3)sc2c1`: the displacement amounted to -1.5%.

Turning to `COC(=O)c1c(C)oc2ccc(OCc3cccc(Br)c3)cc12`, the displacement came out at 9.3%.

In the case of `CCOC(=O)c1c(NC(=O)c2ccc(Cl)cc2)sc(C(=O)Nc2ccccc2OCC)c1C`, the displacement is 3.5%.

For the compound `O=C(c1cccc2ccccc12)N1CCN(c2nc3ccc([N+](=O)[O-])cc3s2)CC1`, the displacement came to 28.9%.

Consider `COc1ccc(NC(=O)CCCOc2ccccc2)c(OC)c1`, for which the displacement is -3.2%.

Regarding `O=C1NC(=Nc2ccc(Br)cc2)S/C1=C\c1ccc2c(c1)OCO2`, the displacement came out at 68.8%.

`Nc1nc(Nc2nc(N3CCCC3)cc(C(F)(F)F)n2)cc(C(F)(F)F)n1`: the displacement is 12%.

With `COC(=O)C1=C(C)NC2=C(C(=O)CC(C)(C)C2)C1c1ccc(OC)cc1OC` (stereo not drawn), the displacement is 11.9%.

Take `O=C(Nc1ccccc1)C1C2/C=C\CCCCC21` (stereo not drawn): the displacement was determined as -10.2%.

In the case of `COc1ccc(N2C(=O)C3C4C=CC(C4=C(C)C)C3C2=O)cc1` (stereo not drawn), the displacement stood at 120%.

For the compound `CCN(CC)c1ccc(C=C(C(C)=O)C(C)=O)c(OC(C)=O)c1`, the displacement came out at 48.6%.

On to `CCOc1ccc(/C=C2\SC(=S)N(c3ccc(OC)cc3)C2=O)cc1OC`, for which the displacement turned out to be 114%.

As to `O=S1(=O)CCC(NC(=S)SCCOc2ccccc2OCCO)C1` (stereo not drawn), the displacement stood at 6.3%.

Take `COc1cc(C(=O)O)c(-n2c(C)ccc2C)cc1OC`: the displacement was found to be 74.7%.

On to `Cc1ccc([N+](=O)[O-])cc1-c1ccc(/C=C2/C(=O)NC(=O)N(c3ccccc3)C2=O)o1`, for which the displacement turned out to be 82.8%.

In the case of `Cc1cccc(CN2CCN(Cc3ccncc3)CC2)c1`, the displacement was -1.1%.

As to `COc1ccc(OCC(=O)Nc2ccc(OC)c(OC)c2)cc1`, the displacement stood at -4.2%.

Turning to `COc1ccc(/C=C2\C(=O)NN(c3ccc(Cl)c(Cl)c3)C2=O)cc1OC`, the displacement was -13.2%.

`NC(=O)c1ccc(NC(=O)COc2ccccc2Cl)cc1`: the displacement was -2%.

Take `O=C(N(c1cccc(C(F)(F)F)c1)C1C=CS(=O)(=O)C1)C(F)(F)F` (stereo not drawn): the displacement was 14.6%.

For `O=[N+]([O-])c1ccc(-c2ccc(/C=C/c3ccc4ccccc4n3)o2)cc1`, the displacement was 14.8%.

For `Cc1ccc(/C=C2\SC(N3CCC(C)CC3)=NC2=O)cc1`, the displacement is -15%.

Consider `COc1ccc(S(=O)(=O)N(Cc2ccccc2)c2ccccc2C(=O)N2CCOCC2)cc1`, for which the displacement was -1.1%.

In the case of `COc1ccc(OCCCCN2CCN(C)CC2)cc1`, the displacement was -5.8%.

For `CCc1cc2c(=O)c(-c3nc4ccccc4[nH]3)coc2c(CN2CCOCC2)c1O`, the displacement was 8.5%.

Regarding `O=C(Nc1ccc(I)cc1)/C(=C\c1cccc([N+](=O)[O-])c1)NC(=O)c1cccs1`, the displacement turned out to be -0.6%.

Take `O=C1N/C(=N/N=C\c2ccc(-c3ccc(Cl)cc3)o2)SC1Cc1ccccc1` (stereo not drawn): the displacement is 17%.

As for `O=C(COc1ccc(Cl)cc1Cl)OCc1ccccc1`, the displacement was -9.2%.

Take `Cc1cc(OCC(=O)NC2C3CC4CC(C3)CC2C4)ccc1Br` (stereo not drawn): the displacement was -6.7%.

Turning to `CC(C)C1=NN2C(=N)/C(=C/c3ccc(-c4ccc(F)c(Cl)c4)o3)C(=O)N=C2S1`, the displacement came to 146%.

On to `Cc1cccc(-c2noc(-c3ccc(Br)cc3)n2)c1`, for which the displacement stood at -1.7%.

`O=C(Nc1c(C(=O)N2CCC(Cc3ccccc3)CC2)cnn1-c1ccccc1)c1cccc(F)c1`: the displacement was 3.5%.

As for `Cc1ccc(/C(O)=C/c2nc3ccc([N+](=O)[O-])cc3oc2=O)o1`, the displacement was -6.6%.

As to `COc1cc(/C=C2/SC(=S)N(CC(=O)N3CCOCC3)C2=O)cc(OC)c1OC`, the displacement came to 13.2%.

For the compound `CC1=C(C(=O)Nc2cc(Cl)ccc2C)C(c2ccccc2Br)NC(=S)N1` (stereo not drawn), the displacement was found to be -8.3%.

On to `O=C(O)c1ccc(NC(=O)c2ccc(Cl)cc2)cc1`, for which the displacement is -3.6%.

`Cc1oc2c(CN(CC(C)C)CC(C)C)c(O)ccc2c(=O)c1-c1nc2ccccc2s1`: the displacement was 12.7%.

Take `O=c1c2c(nc3cc(-c4cccs4)[nH]n13)CCS2`: the displacement turned out to be 75.8%.

Regarding `CC1=C(C#N)c2nc(N)c(C#N)c(C)c2/C1=C\c1cc([N+](=O)[O-])ccc1Cl`, the displacement is 0.6%.

Take `CN1CCN(Cc2c(O)ccc3c(=O)c(-c4ccccc4)coc23)CC1`: the displacement was found to be -1.7%.

Take `CCOc1ccccc1N(CC(=O)NC1CCCCC1)S(=O)(=O)c1ccccc1`: the displacement is 10.8%.

On to `CCOc1ccc(N2C(=O)S/C(=C\c3ccc(C)o3)C2=O)cc1`, for which the displacement came out at 108%.

In the case of `O=S(=O)(Nc1nc2ccccc2nc1Nc1cccc(O)c1)c1ccc(Cl)cc1`, the displacement is 7.1%.

Turning to `O=C1NC(=O)N(c2ccccc2)C(=O)/C1=C\c1ccc(-c2ccccc2[N+](=O)[O-])o1`, the displacement was determined as 2.7%.

Turning to `O=c1oc2cc([N+](=O)[O-])ccc2nc1/C=C(\O)c1cccs1`, the displacement turned out to be 94%.

For the compound `O=c1[nH]c(=O)n(-c2ccccc2Cl)c(O)c1C=Nc1ccc(Cl)cc1`, the displacement is 18.6%.

Take `O=C(/C=C/c1ccc(-c2ccccc2Cl)o1)c1ccc(F)cc1`: the displacement worked out at 6.5%.

Consider `CCOc1ccc2nc(NC(=O)c3ccccc3O)sc2c1`, for which the displacement is -1%.

Regarding `COc1cc(C(=O)c2cc(Br)ccc2NC(=O)COc2ccccc2)cc(OC)c1OC`, the displacement amounted to 57.3%.

On to `COc1cccc(Nc2nc(-c3ccc(S(=O)(=O)N4CCOCC4)cc3)cs2)c1`, for which the displacement turned out to be 10.4%.

`CC1=NN(C(N)=S)C2(O)CC3C(C12)C3(C)C` (stereo not drawn): the displacement came out at 7.5%.

For the compound `O=C1CC(N(Cc2ccc3c(c2)OCO3)C(=O)c2ccc(Cl)cc2)C(=O)N1c1ccc(F)cc1` (stereo not drawn), the displacement was -2.2%.

As to `COc1ccc(Cl)cc1C(=O)Nc1nc(-c2ccc(Cl)cc2Cl)cs1`, the displacement came to 9.7%.

On to `O=[N+]([O-])/C=C/c1ccc(-c2ccc(Cl)cc2)o1`, for which the displacement stood at 14.7%.

Take `Cc1ccc(CN2CCN(/N=C\c3cc(Br)ccc3O)CC2)cc1`: the displacement was determined as -6%.

For the compound `CC(=O)CC(c1ccccc1)S(=O)(=O)c1ccccc1C` (stereo not drawn), the displacement is 0.2%.

As for `CCOC(=O)C1=C(C)N=c2s/c(=C\c3ccc(O)c(OC)c3)c(=O)n2C1c1ccc(C)cc1` (stereo not drawn), the displacement was determined as 98.4%.

As for `O=C1/C(=C/Nc2ccccc2NS(=O)(=O)c2ccc([N+](=O)[O-])cc2)CCc2ccccc21`, the displacement was 8.1%.

For `O=C(c1cccc(F)c1)N1CCN(c2ccc(F)cc2)CC1`, the displacement was -11.6%.

Regarding `CCC1CCc2c(sc(NC(=O)C3CCCC3)c2C(N)=O)C1` (stereo not drawn), the displacement was found to be -1.5%.

Consider `COc1ccc(/C=C2/SC(=Nc3ccc(F)cc3)NC2=O)c(OC)c1`, for which the displacement turned out to be 11.6%.

As to `CC(C)(C)C1(O)CC(c2ccccc2)=NO1` (stereo not drawn), the displacement turned out to be 18.6%.

Turning to `O=c1/c(=C/c2cc([N+](=O)[O-])ccc2Cl)sc2nc3ccccc3n12`, the displacement amounted to -7.5%.

With `CCOC(=O)C1=C(O)/C(=C/c2ccc(Cl)cc2)SC1=Nc1cccc2ccccc12`, the displacement is -11.7%.

`CC(/C=C1\SC(N2CCN(C3=NC(=O)/C(=C\C(C)=C\c4ccccc4)S3)CC2)=NC1=O)=C\c1ccccc1`: the displacement was -9%.

For `COC(=O)Cn1cc(/C=C2\C(=O)NC(=O)N(c3cccc(F)c3)C2=O)c2ccccc21`, the displacement was 35.8%.

Take `CCOC(=O)C1=C(O)/C(=C/c2cc(OC)c(OC)c(OC)c2)SC1=Nc1ccc(C)cc1`: the displacement was -5.5%.

`CCOC(=O)C1=C(C)N=c2s/c(=C\c3cccs3)c(=O)n2C1c1cccc(OC)c1` (stereo not drawn): the displacement is 12.9%.

In the case of `Cn1cc(/C=C/c2nc3ccccc3c(=O)n2Cc2ccccc2)c2ccccc21`, the displacement was found to be 136%.

`Cc1ccccc1C(=O)Nc1cccc(NC(=O)c2ccc(-c3cccc(Cl)c3)o2)c1`: the displacement is 0.6%.

For `O=C(c1cccc([N+](=O)[O-])c1)c1ccc2c(c1)C(=O)N(c1ccccc1C(=O)O)C2=O`, the displacement is -2.7%.

As for `COc1ccccc1/C=C1/SC(=O)N(CNc2cccc(Cl)c2)C1=O`, the displacement was 9.1%.

Turning to `CCOC(=O)C1=C(O)/C(=C/c2ccc(N(C)C)cc2)SC1=Nc1ccc(F)cc1`, the displacement is 142%.

Turning to `COc1cc([N+](=O)[O-])ccc1-c1ccc(/C=C2\C(=O)N(c3ccc(S(N)(=O)=O)cc3)N=C2C)o1`, the displacement was 5.3%.

For the compound `CN(C)c1ccc(NS(=O)(=O)c2ccc(N3C(=O)CCC3=O)cc2)cc1`, the displacement came to 19.2%.

On to `CCCC(=O)Nc1ccc(-c2nc3cc(C)c(C)cc3o2)cc1`, for which the displacement is 14.7%.

Consider `CC1=C(C(=O)OC(C)C)C(c2ccccc2)N2C(=O)CCSC2=N1` (stereo not drawn), for which the displacement was determined as 61.6%.

As for `COc1ccc(C2=C/C(=C/c3ccc(OC)c(Br)c3)C(=O)O2)cc1`, the displacement is 11%.

For the compound `CCN(CC)c1ccc(/C=C2/C(=O)NN(c3ccc(C)c(Cl)c3)C2=O)c(O)c1`, the displacement came out at 59.2%.

Consider `COc1ccc(/C=C2\NC(=S)N(c3ccccc3)C2=O)cc1OC`, for which the displacement amounted to 41.7%.

In the case of `CC(=O)Oc1ccc(-c2cccc(C(=O)NC(CO)C(O)c3ccc([N+](=O)[O-])cc3)c2)cc1` (stereo not drawn), the displacement stood at 10.4%.

Regarding `O=C(c1ccccc1)N1CC(=O)N2CCc3ccccc3C2C1` (stereo not drawn), the displacement is 1%.

Consider `COc1ccc(-c2cc(CC(=O)c3ccccc3)cc(-c3ccc(OC)cc3)n2)cc1`, for which the displacement is 7.7%.

Consider `COc1ccc(/C=C2/SC(NC(C)=O)=NC2=O)c(OC)c1`, for which the displacement came to 133%.

Consider `CN(C)c1ccc(CC2(CC(=O)c3ccccc3)C(=O)c3ccccc3C2=O)cc1`, for which the displacement came out at 1.8%.

`CCOc1cccc(-c2cc(C(=O)N3CCc4ccccc43)c3ccccc3n2)c1`: the displacement worked out at 110%.

In the case of `CCOC(=O)c1c(N)sc(C(=O)Nc2ccccc2F)c1C`, the displacement is 12.7%.
